# Screening data from PubChem BioAssay.
# Rows were chosen to be rich in hits. Some 5.9% of all compounds tested hit in one or more screens of this group.
# LANA-H2B inh = blocks KSHV LANA binding to histone H2A/H2B; Q9QR71; cell-free LANA-H2A/H2B peptide, fluorescence polarization; inhibition, % (concentration not given with the values); actives 0.6% (n = 320,000); in the data active = inhibition mostly above about 10%, no sharp cut-off; inactive = mostly below about 6.7%
# PRMT1 inh = blocks human protein arginine methyltransferase 1; Q99873; recombinant PRMT1, activity-based probe fluorescence polarization; inhibition, % at 2.79 µM; actives 1.3% (n = 370,000); AID 652257;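 active = inhibition above about 21% made by adding two undisclosed values, limit read from the data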
# Target sequence (Q99873 whole entry, looked up): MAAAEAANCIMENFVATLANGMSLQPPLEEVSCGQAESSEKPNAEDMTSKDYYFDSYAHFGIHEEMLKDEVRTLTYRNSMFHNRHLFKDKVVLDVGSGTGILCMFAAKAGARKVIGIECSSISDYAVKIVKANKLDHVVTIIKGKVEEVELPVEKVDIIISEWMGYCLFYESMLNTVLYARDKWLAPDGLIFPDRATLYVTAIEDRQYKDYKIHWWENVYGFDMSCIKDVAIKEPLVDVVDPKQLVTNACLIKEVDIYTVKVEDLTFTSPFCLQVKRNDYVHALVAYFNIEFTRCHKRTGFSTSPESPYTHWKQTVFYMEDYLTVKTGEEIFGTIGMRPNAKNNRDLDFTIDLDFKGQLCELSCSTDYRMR
# Rtt109 HAT inh = C. albicans Rtt109 histone acetyltransferase inhibition. Q5AAJ8. purified Rtt109/Vps75, ThioGlo CoA-SH fluorescence, 4 h. inhibition, % at 34.9 µM. actives 0.16% (n = 330,000);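 active = inhibition of at least 50% in every replicate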
# ABHD5-PLIN5 inh = blocks binding of human ABHD5 to perilipin-5 | Q00G26+Q8WTS1 | Split G. princeps luciferase complementation, luminescence, 4 h | inhibition, % at 4 µM | actives 0.78% (n = 360,000) | AID 602281;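 active = inhibition above the mean inhibition across every tested compound plus 3 SD, cut at about 22% in these data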;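 also: 0% = DMSO only wells and the 100% control is not disclosed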
# rCAG binder = r(CAG) repeat RNA binding; TO-PRO-1 dye displacement fluorescence; inhibition, % at 3 µM; actives 1.3% (n = 370,000);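 active = inhibition above the plate cutoff, the mean of all test compounds on that plate plus 3 SD, cut at about 35% in these data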;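 also: 0% = DMSO alone and 100% = 100 µM mitoxantrone as full dye displacement; higher means more dye released from RNA so lower well fluorescence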
# ALR H2O2 inh = inhibitors of human sulfhydryl oxidase ALR; P55789; purified ALR, DTT oxidation, H2O2 HRP-luminol luminescence; inhibition, % (concentration not given with the values); actives 3.8% (n = 290,000);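 active = mean replicate inhibition above about 79%, with every replicate also reaching it, limit read from the data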
# Target sequence (P55789 whole entry, looked up): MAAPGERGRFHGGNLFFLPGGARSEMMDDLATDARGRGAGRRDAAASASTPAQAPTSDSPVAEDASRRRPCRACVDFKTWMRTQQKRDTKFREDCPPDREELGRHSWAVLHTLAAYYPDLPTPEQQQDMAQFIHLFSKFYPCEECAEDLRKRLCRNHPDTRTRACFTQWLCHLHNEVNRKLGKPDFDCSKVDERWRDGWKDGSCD
# * hit, by the source's call; ? = inconclusive; . = no result given.
SMILES,LANA-H2B inh,PRMT1 inh,Rtt109 HAT inh,ABHD5-PLIN5 inh,rCAG binder,ALR H2O2 inh
c1ccc(NNC2=NCCCCC2)cc1,2,4,-7,4,0,99*
CN(C)c1ccc(CC(=O)N2CCCC(c3cc(C(=O)Nc4ccc(C(C)(C)C)cc4)no3)C2)cc1 (centres undefined),.,-1,.,-1,32,.
CCOC(=O)c1sc(-c2ccc(Br)cc2)cc1N,-6,-3,-5,-12,5,-1
CCN(CC)C(=O)CC[C@H]1CC[C@]2(CCCN(S(C)(=O)=O)C2)O1,.,1,.,.,2,.
COc1ccc2c(c1)C(=NO)c1cc(OC)ccc1-2,-3,-2,-7,-6,10,96*
Cc1cc(C)nc(SCC(=O)Nc2ccc(S(=O)(=O)Nc3nccs3)cc2)n1,0,0,-9,2,12,13
COC(=O)C[C@@H]1CC[C@@H]2[C@@H](COc3ccc(NC(C)=O)cc3C(=O)N2C)O1,.,-1,.,.,0,.
CSc1nnc(N2C(=O)C(O)=C(C(=O)c3ccco3)C2c2ccccc2)s1 (centres undefined),-2,19,24,-1,7,11
CC(C(=O)NC1C=CS(=O)(=O)C1)N1C(=O)/C(=C/c2cccc(Cl)c2)SC1=S (centres undefined),1,9,?,3,9,34
COc1cc(-c2coc3c(C(=O)NCc4ccccc4)cccc23)ccc1O,.,9,.,0,13,.
CCCOc1ccc(Cl)cc1CNc1ccccc1,-3,0,-19,-4,-2,98*
Cc1c(C(=O)NCc2ccc3c(c2)OCCO3)sc(=O)n1Cc1cccc(C(F)(F)F)c1,.,-2,.,-8,0,.
Oc1c(C=NCc2ccncc2)sc2ccccc12,-7,63*,.,.,20,83*
O=C(CCc1nnc(CCC2CCCCC2)o1)NCCn1cccn1,15*,1,1,0,-3,.
COc1ccc(Cn2cc(CN3CC(N4CCCC4)CS3(=O)=O)nn2)cc1 (centres undefined),.,-2,.,-2,0,.
Cc1cc(NS(=O)(=O)c2ccc(NC(=O)c3ccc(Cl)cc3Cl)cc2)no1,-12,-2,-23,-4,11,15
COC(=O)[C@]12C[C@H](CC(=O)NCc3cccs3)C(=O)N(Cc3cccc4ccccc34)C1=C[C@H](COCc1ccccc1)O[C@@H]2C,.,2,.,.,13,.
Cc1cc(Cl)cc(Cl)c1OCC(=O)NCc1ccco1,-3,9,10,13,7,91*
O=C(CSc1cccc[n+]1[O-])c1cc2ccccc2o1,1,.,4,7,.,94*
Cc1ccccc1NCCNc1ccccc1C,2,-1,-1,3,-5,99*
COc1cccc(-c2nnc3sc(-c4ccco4)nn23)c1,-1,0,4,-4,3,-9
Cc1cc(C)c(C(=O)N2CCCC(Nc3ccc(F)cc3)C2)o1 (centres undefined),-1,2,-2,8,-6,99*
CC1CN(S(=O)(=O)c2cccc(-c3csc(-c4ccccc4)n3)c2)CC(C)O1 (centres undefined),3,2,0,-7,12,98*
COc1ccc(CNc2ccccc2)cc1Br,2,3,0,-4,0,83*
CCN1CCN(c2nc3c(C)cccn3c(=O)c2/C=C(\C#N)C(=O)NCCOC)CC1,-3,23*,0,0,-7,-2
SMILES,LANA-H2B inh,PRMT1 inh,Rtt109 HAT inh,ABHD5-PLIN5 inh,rCAG binder,ALR H2O2 inh
CNC(=O)c1c(NC(=O)c2nc3ccccc3s2)sc2c1CCC2,-4,.,0,4,.,97*
COc1cc(/C=C/c2cc(C(=O)O)c3ccccc3n2)cc(OC)c1O,4,1,0,4,5,99*
CC1(C(=O)Nc2ccc(Cl)c(Cl)c2)CCN1C(=O)CCC1CCCC1 (centres undefined),.,3,.,-6,0,.
CCCCn1c(=NC(=O)c2ccco2)c(C(=O)OCC)cc2c(=O)n3ccccc3nc21,-1,4,4,28*,-7,.
COc1ccc(C(=O)NNC(=O)CNC(=O)C2CCCCC2)cc1,-7,4,5,-10,-1,-5
CCN(CC)S(=O)(=O)c1ccc(C)c(NC(=O)COC(=O)[C@@H]2CCCN2C(=O)c2cccs2)c1,15*,-5,-6,2,-4,-6
COc1cc(C2NC(=O)c3ccccc3O2)cc(OC)c1OC (centres undefined),0,1,-6,1,-3,.
O=C(c1ccc(Cn2c(=S)[nH]c3ccc(Br)cc3c2=O)cc1)N1CCN(C2CCCCC2)CC1,10*,-1,1,1,5,-1
C#CCOCCOCCOCCNc1nc(N2CCN(C(=O)CCCCCCCCCCNC(=O)[C@@H](CCC(=O)O)n3cc(CCCCCN)nn3)CC2)nc(N2CCN(C(=O)CCCCCCCCCCNC(=O)[C@H](CO)n3cc(CCCSC)nn3)CC2)n1,3,.,0,47*,.,-3
Cc1ccccc1C(=O)Nc1sc2c(c1C(=O)O)CCC2,17*,4,-8,-2,6,4
O=C(Nc1scc(-c2ccccc2)c1C(=O)O)c1ccccc1Cl,2,1,-4,12,19,56
CCOc1ccc(-c2nc(CSCC(=O)N3CCN(c4cccc(OC)c4)CC3)c(C)o2)cc1,1,1,4,3,3,99*
CCCN1CCC(C)(C(=O)Nc2cccc(OC(C)C)c2)C1 (centres undefined),.,-3,.,-3,1,.
CC(=O)c1cccc(S(=O)(=O)NC2CC2)c1,4,23*,0,1,2,0
O=C(N=C1N(Cc2ccccc2)[C@@H](Cc2ccccc2)[C@]2(C=C3CCCCC3n3c(=O)n(-c4ccccc4)c(=O)n32)N1C(=O)OCc1ccccc1)c1ccccc1 (some centres undefined),.,4,.,.,15,.
O=C(O)CC/C(=C\c1cc([N+](=O)[O-])ccc1Cl)c1nc2ccccc2s1,6,3,7,5,25,96*
C=CCN1C(=O)[C@@H](CC(=O)NCCCOCCCC)[C@]2(C(=O)OC)CCCCC=C12,.,-2,.,.,-2,.
CCOC(=O)c1c(N)sc(C(=O)N2CCCCCC2)c1C,2,2,11,2,-9,83*
CC1CCCN(C(=O)Nc2ccc([N+](=O)[O-])cc2)C1 (centres undefined),.,-1,.,.,3,.
COc1ccc(NC2CCCN(C(=O)c3oc(C)cc3C)C2)cc1OC (centres undefined),-1,2,3,2,-5,100*
O=c1c2c(O)cc(O)cc2oc2c(O)ccc(O[C@H]3O[C@@H](CO)[C@H](O)[C@@H](O)[C@@H]3O)c12,3,2,-3,-4,9,20
O=[N+]([O-])c1cc(CSC2=NCCN2)ccc1O,.,1,6,-8,3,.
CC(=O)N1CCN(c2ccc(N3CCN(Cc4ccccc4)[C@@H](C)C3)c(C)c2)[C@H](C)C1,.,5,.,.,0,.
